Granule exo inh – blocks lytic granule exocytosis; TALL-104 LAMP-1 surface exposure, flow cytometry; cells stimulated with thapsigargin and PMA; inhibition, % at 10 µM; actives 0.66% (n = 360,000); AID 651702;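 active = inhibition above about 55%, limit read from the data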
NadD block – NadD (S. aureus) enzyme inhibition; purified NadD enzyme, colorimetric absorbance read-out; inhibition, % at 20 µM; actives 0.78% (n = 360,000); in the data active = inhibition above about 26%
PP1 inh – counter-screen for PP5 inhibitors: inhibitors of human PP1-alpha | P62136 | purified PP1alpha, OMFP fluorescence | inhibition, % at 6.7 µM | actives 0.9% (n = 320,000);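 active = inhibition above the mean inhibition of all tested compounds plus 3 SD, computed separately for each screening campaign, cut at about 15% in these data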
Target sequence (P62136 whole entry, looked up): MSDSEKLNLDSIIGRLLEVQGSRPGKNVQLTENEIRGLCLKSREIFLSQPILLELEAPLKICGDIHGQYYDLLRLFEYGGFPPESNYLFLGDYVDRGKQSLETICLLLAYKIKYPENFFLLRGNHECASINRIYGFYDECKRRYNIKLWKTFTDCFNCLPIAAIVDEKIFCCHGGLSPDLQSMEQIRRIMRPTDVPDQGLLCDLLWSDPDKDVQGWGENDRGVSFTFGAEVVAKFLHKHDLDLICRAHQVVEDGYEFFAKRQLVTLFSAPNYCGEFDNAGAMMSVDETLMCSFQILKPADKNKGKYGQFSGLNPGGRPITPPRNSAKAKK
B2AR ag – activates human beta-2 adrenergic receptor causing internalization; Am2.2-beta2AR cells, FAP receptor internalization, flow cytometry; response, % (test concentration not listed); actives 0.43% (n = 340,000);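 active = response above a set limit, near 3 SD of response in nonfluorescent compounds, cut at about 42% in these data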
GRK2 aptamer HTS – blocks RNA aptamer binding to human GRK2; P25098; actives 0.59% (n = 330,000); inhibition of aptamer binding, % at 10 µM; bead flow cytometry, FAM-aptamer displacement from GRK2;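 active = inhibition of aptamer binding above 40%, roughly 3 SD of noise, on plates passing a quality check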;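 also: median bead fluorescence of bound FAM aptamer so fluorescent compounds give negative values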
* marks the source's active call; other numbers are inactive results; . = no result given. The list is not random: actives were taken first. Their share in the collection is about 2.9%.

SMILES | Granule exo inh | NadD block | PP1 inh | B2AR ag | GRK2 aptamer HTS
Cc1cc(/C=C2/C(=N)N3C(=NC2=O)SN=C3S(C)(=O)=O)c(C)n1-c1ccc(F)cc1 | -1.4 | 16.8 | -2.0 | -1.5 | 1.0
CCOC(=O)C(NC(=O)CC)(N1CCc2ccccc2C1)C(F)(F)F (configuration not stated) | 0.0 | -2.3 | -1.0 | -3.7 | 0.0
O=[N+]([O-])c1ccccc1-c1ccc(C(=S)N2CCCC2)o1 | 2.6 | 5.3 | 1.6 | 3.0 | 0.0
O=C(NCCc1ccccc1)C1CCC(CNS(=O)(=O)c2ccccc2)CC1 (configuration not stated) | 0.2 | -1.4 | 16.2* | 2.0 | 2.0
C/C(CC(=O)Nc1ccc2c(c1)OCCO2)=N\NC(=O)c1ccccc1F | -6.3 | -5.1 | 12.6 | 45.1* | 1.0
O=C(O)CCCNC(=O)OCc1ccccc1 | 1.8 | -4.3 | 0.8 | 63.7* | 4.0
Cc1nc(COC(=O)c2ccc(CO)cc2)cs1 | -3.4 | -3.9 | -3.0 | -0.5 | 0.0
COc1cc(S(=O)(=O)N(Cc2cccnc2)Cc2ccco2)ccc1-n1cnnn1 | -0.6 | 4.4 | -0.6 | 2.8 | 0.0
Cc1nc2c(C(=O)NCCC(C)C)c[nH]n2c(=O)c1Cc1ccccc1F | -1.5 | 29.5* | 15.5* | 10.7 | 2.0
Cc1cc(/C=C2/SC(=S)N(c3ccc([N+](=O)[O-])cc3)C2=O)c(C)n1-c1cccnc1 | 58.2* | 17.1 | -3.3 | 8.8 | 32.0
CN(CC(=O)Nc1ccccc1Cl)C(=O)COC(=O)CSc1ccc(Cl)cc1 | -11.7 | -7.5 | -0.8 | -1.3 | 6.0
COc1cccc(/C=N/NC(=O)c2cc(-c3cccn3C)n[nH]2)c1O | -1.2 | 3.3 | 16.4* | 18.3 | 0.0
COc1ccc(S(=O)(=O)N2CCCCC2)cc1NC(=O)c1cccc(S(=O)(=O)N2CC(C)OC(C)C2)c1 (configuration not stated) | -0.7 | 1.8 | . | 2.2 | .
O=C(NCc1cccc(C(F)(F)F)c1)N1CCN(C(=O)c2ccccc2)CC1 | -5.3 | -3.6 | . | -6.6 | 1.0
CSCCC(NC(=O)c1ccco1)C(=O)N1CCN(c2ccccc2O)CC1 (configuration not stated) | 0.9 | -4.2 | -0.2 | 1.1 | 0.0
Cc1ccc(NC(=S)N(Cc2ccc(Cl)cc2)Cc2ccc(C(=O)O)cc2)cc1Cl | 2.5 | 10.4 | 17.3* | 2.5 | 0.0
O=C1Nc2ccccc2SC1=Cc1ccccc1 | -4.8 | -3.1 | . | . | .
CC12CCC(c3c(C(=O)O)nn(-c4ccc(F)cc4)c31)C2(C)C (configuration not stated) | -2.8 | 1.8 | 15.4* | -7.6 | 3.0
O=C(C#Cc1ccccc1)c1cccc([N+](=O)[O-])c1 | 54.1 | -1.7 | 1.9 | 66.9* | 1.0
COc1cccc(C2=Nc3cccc4cccc(c34)N2)c1 | 3.9 | 0.4 | 16.7* | 14.9 | 0.0
CC(/C=C/c1ccc(O)cc1)=NNc1ccccc1 | 59.0* | 2.8 | . | 17.0 | .
Cc1[nH]n(-c2ccccc2)c(=O)c1/C=N/Nc1nncc(-c2ccccc2)n1 | 2.3 | 16.1 | 17.0* | -0.2 | 0.0
CCOC(=O)Cc1cc(=O)n2[nH]c(-c3ccc(Cl)cc3)cc2n1 | 2.7 | 1.2 | 15.8* | 1.3 | 0.0
Cc1[nH]n(-c2ccccc2)c(=O)c1C=Nc1cccc2cccnc12 | 0.4 | 3.5 | 15.7* | 9.6 | 0.0
Oc1c(Br)cc(Br)cc1C=Nc1cccc2ncccc12 | 67.4* | 5.8 | 7.7 | 19.4 | 2.0
SMILES | Granule exo inh | NadD block | PP1 inh | B2AR ag | GRK2 aptamer HTS
CCC(C)Sc1ccc(-c2nc3ccc(C)cn3c2NCc2ccccc2)cc1OC (configuration not stated) | 8.0 | 2.9 | 12.3 | 28.8 | 0.0
COc1ccc(OCC(=O)Nc2cc(-c3nn4c(C)nnc4s3)ccc2C)cc1 | -4.3 | -0.1 | -5.0 | 69.8* | 0.0
O=C(O)c1cccc(CSc2nc(-c3ccc(Cl)cc3)cc(C(F)(F)F)n2)c1 | -1.4 | 14.9 | 16.6* | 6.6 | 0.0
O=c1cc(-c2ccc([N+](=O)[O-])cc2)nc2cc(-c3ccc(Cl)cc3)[nH]n12 | . | . | 7.4 | . | 58.0*
O=C(Nc1nc(-c2cccs2)cs1)c1ccc(S(=O)(=O)N2CCCCC2)cc1 | 1.9 | 11.5 | 7.0 | 4.3 | 0.0
N#Cc1ccc(C(=O)N2CCCCC2c2cc(C(=O)Nc3ccccc3Cl)no2)cc1 (configuration not stated) | 1.1 | 4.8 | . | . | .
Cc1ccc(C(=O)C2=C(O)C(=O)N(Cc3cccnc3)C2c2ccc(Br)cc2)o1 (configuration not stated) | -20.5 | 17.6 | 18.7* | -2.3 | 0.0
NC(=O)CSc1nc2scc(-c3ccco3)c2c(=O)n1-c1ccccc1 | 1.3 | 10.2 | 9.4 | 2.4 | 11.0
COc1ccc(NC(=O)COC(=O)CCc2ccc(S(=O)(=O)N3CCOCC3)cc2)c(OC)c1 | 1.1 | -6.0 | . | 2.4 | 1.0
C=CCOc1ccc(/C=N/NC(=O)CC(=O)NC2CCCCC2)cc1 | -3.9 | 4.9 | 0.9 | -21.2 | 0.0
CCOC(=O)c1c(NC(=O)C2C3C=CC(C3)C2(C)C(=O)O)sc2c1CCCC2 (configuration not stated) | -6.3 | 3.2 | 2.3 | -0.8 | 64.0*
Cc1cnc(C(=O)OCC(=O)Nc2ccc(Br)c(C)c2)cn1 | 3.1 | -5.1 | -1.1 | -8.6 | 0.0
O=C(CCl)N(c1ccccc1)c1c[nH]c2ccccc12 | 1.4 | -2.1 | 0.3 | 0.9 | 1.0
Cc1ccc(-c2nc3cc(C)c(Br)c(C)n3c2Cc2cccc(Cl)c2)cc1 | -3.3 | 6.6 | . | . | .
COC(=O)c1[nH]c2ccccc2c1CN1CCOCC1 | 15.3 | 0.4 | -2.4 | -4.5 | 2.0
CCCCc1nc2cc(C(=O)NCc3cc(C)n(C)n3)ccc2o1 | -1.1 | -7.1 | -5.2 | -7.8 | 2.0
Cc1ccc(S(=O)(=O)NNc2ccccc2)c(C)c1 | -1.1 | 13.4 | 3.6 | 1.4 | 1.0
COc1ccc(/C=N\NC(=O)c2ccccc2[N+](=O)[O-])cc1COc1c(F)c(F)c(F)c(F)c1F | -0.1 | 0.1 | 4.5 | 52.6* | 0.0
CC(c1ccccc1)C1C(C#N)=C(N)OC2=C1C(=O)CC(C)(C)C2 (configuration not stated) | 75.3* | 1.2 | 1.3 | 2.2 | 0.0
O=C(CCn1nnc2ccccc21)N/N=C\Cc1ccccc1 | 2.6 | 6.4 | 2.7 | -11.2 | 0.0
S=C(Nc1ccc(Cl)cc1)NC1CCN(Cc2ccccc2)CC1 | 68.9* | 0.2 | 0.7 | 14.7 | 0.0
CC(C)[C@H](NS(=O)(=O)c1ccccc1)C(=O)OCC(=O)N1N=C(c2ccc(Cl)cc2)CC1c1ccco1 (some centres not stated) | -2.0 | 28.8 | 16.4* | 11.3 | 1.0
Cc1cc(C)c2oc(C(=O)Nc3ccc(S(=O)(=O)Nc4nccs4)cc3)cc(=O)c2c1 | 0.6 | 20.8 | 7.2 | 3.3 | 3.0
COc1ccc(C(=O)CSc2nnc(NC(=O)C3CC(=O)N(c4ccccc4)C3)s2)cc1 (configuration not stated) | 5.1 | 9.5 | 17.0* | 1.5 | 0.0
